Dicer inh = inhibitors of Dicer pre-microRNA processing, primary screen, biochemical, cat-ELCCA, chemiluminescence. z-score at 25 µM. Endoribonuclease Dicer (Homo sapiens), Q9UPY3. 47,000 compounds, 6% hits. cat-ELCCA pre-miR-21 Dicer processing; stronger effect = higher value; in the data active means z-score above about 3, passing the limit was not always enough;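 further: higher signal means more uncleaved substrate so more Dicer inhibition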
Of the large screens only hits and unclear results are named; the others gave an inactive call. This is one part of a sample in which hits are shown more often than they occur.

Cc1cccc(OCc2nc(-c3ccc(-n4cccc4)cc3)no2)c1C	none
Fc1cccc(Cl)c1CSc1ccccc1Br	none
COc1ccc(C2CC(=O)C3=C(C2)Nc2ccccc2NC3c2cccc3ccccc23)cc1 (configuration not stated)	none
CN(C)/C=C1/C(=O)c2sccc2N(C)S1(=O)=O	none
CC(C)CC1Oc2ccccc2C2CC(c3ccccc3O)=NN12 (configuration not stated)	Dicer inh 5.3
O=C(C1=NNCC1c1c2ccccc2cc2ccccc12)c1cccc(Br)c1 (configuration not stated)	none
O=C1c2cccc3c(Sc4ccccc4)ccc(c23)C(=O)N1Cc1ccccc1	Dicer inh 5.23
O=S(=O)(c1ccc(NC(=S)N/N=C/c2ccccn2)cc1)N1CCCCC1	Dicer inh 4.2
O=C(NCc1c(Cl)cccc1Oc1ccccc1)c1ccc(Cl)cc1	none
CC1(C)CC(=O)C(C(C2=C(O)CC(C)(C)CC2=O)c2ccccc2Cl)C(=O)C1 (configuration not stated)	none
CCOC(=O)C1CCCN(S(=O)(=O)c2cc(S(=O)(=O)c3ccccc3)cs2)C1 (configuration not stated)	none
Oc1ccccc1C1=NN2C(C1)c1cc(Cl)ccc1OC2c1ccsc1 (configuration not stated)	Dicer inh 12
Cc1ccc(O)c(C2=NN3C(C2)c2ccccc2OC3C(C)C)c1 (configuration not stated)	none
CS(=O)(=NC(=S)NC(=O)c1cnn2c(C(F)(F)F)cc(C(F)(F)F)nc12)c1ccc(Cl)cc1 (configuration not stated)	none
Nc1nc(-c2cccnc2)nn1S(=O)(=O)c1ccccc1	none
Cc1ccc(S(=O)(=O)NNC(=O)c2[nH]c3ccc([N+](=O)[O-])cc3c2-c2ccccc2)cc1	Dicer inh 6.7
O=C(Nc1ccc2ccccc2n1)c1ccc(Cl)cc1	none
CN(C)C1CS(=O)(=O)CC1N(C)C (configuration not stated)	none
Cc1ccc(S(=O)(=O)N2CN3CN(C2)CN(S(=O)(=O)c2ccc(C)cc2)C3)cc1	none
COC(Cn1c(SCC(=O)c2ccccc2)nnc1-c1ccccc1)OC	none
Cc1ccc(C)c(S(=O)(=O)Nc2cc(Cl)c3oc(=O)sc3c2)c1	Dicer inh 11.8
O=C(CC(C(=O)O)C1CCCO1)NC1CCCCC1 (configuration not stated)	none
Cc1ccc(CN2C(=O)C(O)(CC(=O)c3cccs3)c3cc(Cl)ccc32)cc1 (configuration not stated)	none
O=C(O)CN1C(c2ccccc2O)Nc2ccc(Br)cc2C1c1ccccc1 (configuration not stated)	Dicer inh 3.1
CC1=Nn2c(nnc2-c2ccc(C)cc2)SC1	none
COC(=O)CO/N=C/c1ccc(Cl)cc1Cl	none
Cc1c(-c2ccn[nH]2)cnn1-c1c(Cl)cc(Cl)cc1Cl	none
O=C(CSC1=NCCS1)NC1Cc2ccccc2C1	none
COc1ccc(Cl)cc1Nc1nc(-c2cccnc2)nc2ccccc12	none
Cc1ccc(C(=O)O)cc1-n1c(C)ccc1C	none
O=C1c2ccccc2C(=O)N1CC1CN(CC(O)C(F)(F)F)CCO1 (configuration not stated)	none
O=c1onc(-c2cccc(C(F)(F)F)c2)n1-c1ccccc1	none
O=C(O)c1ccc2nc3ccccc3nc2c1	none
CC(=O)Nc1c(C(=O)c2ccc(Cl)cc2)sc2nc(C)cc(C)c12	none
CC(C)(C)NC(=O)[C@@H]1Cc2ccccc2CN1	none
CC(C)c1ccc(C2C3=C(Nc4c2c(=O)n(C)c(=O)n4C)c2ccccc2C3=O)cc1 (configuration not stated)	none
O=C1c2ccccc2C(=O)N1Cc1cccnc1	none
CCOC(=O)c1cc(=O)c2c(O)cccc2o1	none
S=C(NNc1c(Cl)cncc1Cl)Nc1ccc(Cl)cc1Cl	Dicer inh 6.7
CS(=O)(=O)/C(C#N)=C/c1ccsc1Sc1ccc(Cl)cc1	none
Cc1ccc(C(=O)Cn2c3ccccc3n3nc(-c4ccco4)nc23)cc1	none
N#C/C(=C\NN1CCOCC1)S(=O)(=O)c1cc(C(F)(F)F)cc(C(F)(F)F)c1	none
C=CCc1cccc(CNc2nc3ccccc3n2CC)c1O	Dicer inh 6.9
O=c1[nH]c2c(cnn2-c2ccccc2)c(=O)n1-c1ccc(Cl)cc1	none
CCOC(=O)c1cc2c3c(c(N4CCOCC4)nc2s1)COC(C)(C)C3	none
O=c1c2ccccc2oc2cc(O)ccc12	none
Clc1ccc(/C=N/N=C/c2ccc(Cl)cc2)cc1	none
O=C(OCCSc1ccc(Cl)cn1)c1cccc(Cl)c1	none
COc1cccc(C2Oc3ccccc3C3CC(c4cc(OC)ccc4O)=NN32)c1 (configuration not stated)	none
O=C1CC(c2ccccc2)CC2=C1C(c1cccc(O)c1)Nc1ccccc1N2 (configuration not stated)	none
O=C(Oc1ccc2c(c1)oc(=O)c1ccccc12)c1ccco1	none
Cc1[nH]c2ccccc2c1C(=O)CSc1nnc(Cc2cccs2)n1C	Dicer inh 3.38
COc1ccc(-c2c(C)nn3c(C)cc(C)nc23)cc1OC	Dicer inh 4.8
CS/C(=N/S(=O)(=O)c1ccccc1)NNC(=O)c1ccc(Cl)cc1	none
CCOC(=O)CSc1sc(C(=O)OCC)c2c1S(=O)(=O)N(C)c1ccccc1-2	none
C/C(=N\O)c1ccn(S(=O)(=O)c2ccc(Cl)cc2)c1	none
O=C(CCc1ccc(O)cc1)NNC(=S)Nc1ccc(Cl)c(Cl)c1	none
Cc1nc(-c2ccccc2)c2c(=O)cc(-c3ccccc3)[nH]c2n1	none
COc1ccc(OCc2nc3ccccc3[nH]2)cc1	none
CCOC(=O)Cn1c(-c2cccnc2)nc(-c2ccccc2)c1-c1ccccc1	none
Cc1cc(C)nc(SCn2c(=S)sc3ccccc32)n1	none
O=c1c(=CNc2ccccc2)c(=O)c2cccc3cccc1c32	none
CCCCCCc1ccc(C(=O)CCC(=O)O)cc1	none
CC(C)(C)c1cc2nc(C(F)(F)F)cc(NNC(=O)c3ccccc3)n2n1	Dicer inh 6.7
CCOCCOC(=O)C1=C(C)NC2=C(C(=O)CCC2)C1c1ccc(-c2ccccc2)cc1 (configuration not stated)	none
CCOC(=O)c1cc([NH2+][O-])cc2c1-c1ccc([N+](=O)[O-])cc1C2=O	none
Cc1cc(=O)[nH]c(SCC(=O)c2ccc(F)cc2)n1	none
O=C(Nc1nc2c(s1)CCc1ccccc1-2)c1ccc(F)c(Cl)c1	Dicer inh 3.72
CCSCCOC(=O)C1=C(C)NC2=C(C(=O)CCC2)C1c1ccc(N(C)C)cc1 (configuration not stated)	none
CC(=O)N1N=C(c2ccc(C)cc2)CC1c1ccc(Cl)cc1Cl (configuration not stated)	none
COc1cccc(-n2c(/C=C/c3cn(C)c4ccccc34)nc3ccccc3c2=O)c1	none
N[C@@H](Cc1c[nH]c2ccccc12)C(=O)O	none
COc1ccc(C2CC(=O)C3=C(C2)NC(C)=C(C#N)C3c2ccc(Br)cc2)cc1 (configuration not stated)	none
CN(C(=O)Nc1ccccc1)n1cnc2ccsc2c1=O	Dicer inh 5.44

Screening data (PubChem BioAssay)
